{
  "source": "PubChem BioAssay (NCATS)",
  "note": "Results filed as inconclusive are left out. Calls of active or inactive are those of the source. Calls follow the shape of the dose curve; as a rule, active = well fitted inhibition curve with a large enough effect; inconclusive = small, poorly fitted or top-dose-only effect; inactive = flat fitted curve, though single readings scatter.",
  "data": [
    {"tested_on": "CRL-7250", "experiment": "qHTS assay to identify novel small-molecules to repurpose for Merkel cell carcinoma treatment (AID 1296009); also: nearly all actives have a fitted effect of over 60% in size", "conditions": "MCC and control cell lines, CellTiter-Glo viability, 72 h; at 44.8 µM (top of the series) unless noted", "method_in_brief": "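After compound transfer in DMSO, plates were kept 72 hr at 37 degree celsius. Luminescent ATP signal from CellTiter-Glo served as viability measure, normalized against DMSO and no-cell controls.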", "values": [
      {"smiles": "CC(C)(C)COc1ccc(-n2cc(C(=O)O)cn2)cc1C#N", "outcome": "inactive"},
      {"smiles": "O=[N+]([O-])c1cccc(S(=O)(=O)NCCNS(=O)(=O)c2cccc([N+](=O)[O-])c2)c1", "outcome": "inactive"},
      {"smiles": "Cc1cccc(C)c1NC(=O)c1ccccc1C(=O)O", "outcome": "inactive"},
      {"smiles": "C[C@]12CC[C@H](O)CC1=CC[C@@H]1[C@H]2CC[C@]2(C)C(c3cccnc3)=CC[C@H]12", "outcome": "inactive [at 17.4 µM]"},
      {"smiles": "CCOC(=O)C(=O)CCCCCCl", "outcome": "inactive"},
      {"smiles": "O=C(O)[C@H](Cc1c[nH]c2ccccc12)N1C(=O)c2ccccc2C1=O", "outcome": "inactive [at 92 µM]"},
      {"smiles": "CC(C)OC(=O)C1=CN(C(=O)c2ccc(F)c(F)c2)CC(C)(C)c2c1[nH]c1ccccc21", "outcome": "inactive"},
      {"smiles": "CN1CCN(c2c(F)cc3c(=O)c(C(=O)O)cn4c3c2OCN4C)CC1", "outcome": "inactive [at 17.4 µM]"},
      {"smiles": "CS(=O)(=O)Oc1ccc2c(NC(N)=O)c(C(=O)c3ccc(Cl)cc3Cl)oc2c1", "outcome": "inactive"},
      {"smiles": "CCN(CC)CCNC(=O)c1ccc(NC(C)=O)cc1", "outcome": "inactive"},
      {"smiles": "CC(=O)Nc1ccc(O)cc1", "outcome": "inactive"},
      {"smiles": "O=C(C1CC1)N1CC[C@@H](Cn2c(-c3ccc(-c4ccc5occc5c4)cc3)nc3cnccc32)C1", "outcome": "inactive"},
      {"smiles": "Cc1c(C)c2c(c(C)c1OC(=O)c1cccnc1)CC[C@@](C)(CCC[C@H](C)CCC[C@H](C)CCCC(C)C)O2", "outcome": "inactive"},
      {"smiles": "COc1cc2c(cc1OC)C(=O)CC2", "outcome": "inactive"},
      {"smiles": "CC(C)OC(=O)c1cc(C(=O)OC(C)C)cc([N+](=O)[O-])c1", "outcome": "inactive [at 92 µM]"},
      {"smiles": "Clc1ccc2ncc(-c3cccc(NC4CNC4)n3)n2c1", "outcome": "inactive"},
      {"smiles": "CCc1c(C)[nH]c2c1C(=O)C(CN1CCOCC1)CC2", "note": "(configuration not stated)", "outcome": "inactive"},
      {"smiles": "O=C(C=Cc1c(C(=O)O)[nH]c2cc(Cl)cc(Cl)c12)Nc1ccccc1", "outcome": "inactive"},
      {"smiles": "COc1c(Cl)cc2c([nH]c3cnccc32)c1NC(=O)c1cccnc1C", "outcome": "inactive"},
      {"smiles": "CC(C[N+](C)(C)C)OC(N)=O", "note": "(configuration not stated)", "outcome": "inactive"},
      {"smiles": "Cc1nnc(C(C)C)n1C1CC2CCC(C1)N2CC[C@H](NC(=O)C1CCC(F)(F)CC1)c1ccccc1", "note": "(some centres not stated)", "outcome": "inactive"},
      {"smiles": "O=S(c1cc(Cl)cc(Cl)c1O)c1cc(Cl)cc(Cl)c1O", "outcome": "inactive"},
      {"smiles": "CCOc1cc(C(=O)Nc2ccc(Cl)c(-c3nc4ccccc4[nH]3)c2)cc(OCC)c1OCC", "outcome": "inactive"},
      {"smiles": "C1=CC2C3C=CC(C3)C2C1", "note": "(configuration not stated)", "outcome": "inactive [at 92 µM]"},
      {"smiles": "Cc1cccc(Nc2nc(N[C@@H]3CCCC[C@H]3N)ncc2C(N)=O)c1", "outcome": "inactive"},
      {"smiles": "CCOC(=O)[C@@H](N)CCC(=O)N[C@@H](CSCc1ccccc1)C(=O)N[C@@H](C(=O)OCC)c1ccccc1", "outcome": "inactive"},
      {"smiles": "CC(C)CCCC(C)CCCC(C)CCCCC(C)CCCC(C)CCCC(C)C", "note": "(configuration not stated)", "outcome": "inactive"},
      {"smiles": "CC(C)(C)C(O)/C=C/c1ccc2c(c1)OCO2", "note": "(configuration not stated)", "outcome": "inactive"},
      {"smiles": "COc1ccc2c(c1)c1c3n2CCN(C)C3=NCC1", "outcome": "inactive"},
      {"smiles": "CCCCC(CC)COC(=O)c1ccc(N(C)C)cc1", "note": "(configuration not stated)", "outcome": "inactive"},
      {"smiles": "COc1ccc(CCN(C)CCCOc2ccc(S(=O)(=O)c3[nH]c4ccccc4c3C(C)C)cc2)cc1OC", "outcome": "inactive"},
      {"smiles": "CC(C)(C)C(=O)Oc1ccc2c(c1)nc(NC(=O)c1cccc([N+](=O)[O-])c1)n2CCCO", "outcome": "inactive"}
    ]}
  ]
}
